In PubChem BioAssay (Tox21):
Inconclusive results are not listed. A call without a number means that no potency is given here. Calls of active or inactive are those of the source. Unless noted, calls come from the whole dose curve; as a rule, active = well fitted curve in the direction sought with a large enough effect in the repeat runs; inconclusive = weak or mixed curves; inactive = no such curve, though single readings can be large; an effect the other way counts as inactive or inconclusive.

What was measured:
[1] = qHTS assay to test for compound auto fluorescence at 535 nm (green) in HEK293 cells (AID 720680)
[2] = qHTS assay to test for compound auto fluorescence at 460 nm (blue) in HEK293 cell free culture (AID 720681)
Procedure, shortened: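 Blue fluorescence (Ex 405/Em 460 nm, triamterene-equivalent) was read immediately after pin transfer of compound or DMSO into medium (DMEM, 10% FBS) without cells.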

[3] = qHTS assay to test for compound auto fluorescence at 535 nm (green) in HEK293 cell free culture (AID 720682)
Procedure, shortened: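 Compounds were pin-transferred into cell-free DMEM with 10% FBS, and green fluorescence was read at excitation 485 nm and emission 535 nm. Intensities were expressed as fluorescein-equivalent values.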

[4] = qHTS assay to test for compound auto fluorescence at 590 nm (red) in HEK293 cell free culture (AID 720683)
Procedure, shortened: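 Red-channel autofluorescence of compounds in culture medium (DMEM, 10% FBS), no cells, measured at 540/590 nm. Rose Bengal sodium is the reference fluorophore for equivalence.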

[5] = qHTS assay to test for compound auto fluorescence at 590 nm (red) in HepG2 cell free culture (AID 720684)
Procedure, shortened: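 Steps: dispense MEM/10% FBS medium, no cells; pin compound or DMSO vehicle; read red channel, Ex/Em 540/590 nm. Output given as Rose Bengal sodium equivalents.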

[6] = qHTS assay to test for compound auto fluorescence at 460 nm (blue) in HepG2 cell free culture (AID 720685)
Procedure, shortened: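 Compound (23 nL) or DMSO pinned into cell-free MEM with 10% FBS; blue fluorescence read at 405/460 nm excitation/emission, expressed as auto-fluorescence equivalency to triamterene.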

[7] = qHTS assay to test for compound auto fluorescence at 535 nm (green) in HepG2 cell free culture (AID 720686)
[8] = qHTS assay to test for compound auto fluorescence at 460 nm (blue) in HepG2 cells (AID 720687)
Procedure, shortened: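 Blue-channel autofluorescence (Ex/Em 405/460 nm, triamterene-equivalent) was measured after 1 hr compound exposure at 37 C, 5% CO2. Cells were HepG2, plated overnight at 37 C in MEM plus 10% FBS.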

[9] = molecular target: Glucocorticoid receptor (Homo sapiens) (UniProt P04150); assay: qHTS assay to identify small molecule agonists of the glucocorticoid receptor (GR) signaling pathway (AID 720691; active = well fitted activation curve with a large enough effect in the signal ratio in the repeat runs, not every such curve was filed as active; the % refers to the signal ratio; note: potency is the fitted concentration of half-maximal effect); details: GR-bla HeLa, beta-lactamase reporter ratio, 18 h; activation: at 62.4 µM (top of the series)
Glucocorticoid receptor (Homo sapiens), sequence (P04150 whole entry, looked up): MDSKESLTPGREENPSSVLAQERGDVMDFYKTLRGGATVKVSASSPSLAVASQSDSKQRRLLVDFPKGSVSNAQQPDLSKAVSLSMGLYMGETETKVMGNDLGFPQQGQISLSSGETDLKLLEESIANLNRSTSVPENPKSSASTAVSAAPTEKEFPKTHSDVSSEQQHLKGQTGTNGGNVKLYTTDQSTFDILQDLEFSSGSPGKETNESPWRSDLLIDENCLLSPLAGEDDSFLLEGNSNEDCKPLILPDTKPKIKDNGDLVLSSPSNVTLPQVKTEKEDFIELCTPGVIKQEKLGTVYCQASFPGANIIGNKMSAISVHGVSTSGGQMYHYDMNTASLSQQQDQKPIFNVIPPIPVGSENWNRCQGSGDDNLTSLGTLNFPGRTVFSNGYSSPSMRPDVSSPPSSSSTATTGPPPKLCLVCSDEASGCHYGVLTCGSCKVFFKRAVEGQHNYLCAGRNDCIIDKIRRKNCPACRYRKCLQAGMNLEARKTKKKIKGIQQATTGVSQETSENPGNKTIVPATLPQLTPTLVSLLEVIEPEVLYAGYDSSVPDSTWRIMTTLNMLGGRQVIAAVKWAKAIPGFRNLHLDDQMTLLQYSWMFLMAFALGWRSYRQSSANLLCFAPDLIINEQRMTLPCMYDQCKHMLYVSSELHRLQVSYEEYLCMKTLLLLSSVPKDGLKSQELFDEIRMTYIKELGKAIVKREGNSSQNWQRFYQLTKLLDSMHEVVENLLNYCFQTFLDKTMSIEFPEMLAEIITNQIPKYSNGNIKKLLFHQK
Procedure, shortened: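 GR-bla HeLa cells (beta-lactamase reporter under glucocorticoid response element) were plated 4 h at 37 C/5% CO2, given compounds in DMSO, and incubated 18 h at 37 C. LiveBLAzer B/G FRET substrate was added for 2 h at room temperature, then fluorescence intensity read.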

[10] = qHTS assay to identify small molecule antagonists of the glucocorticoid receptor (GR) signaling pathway - cell viability counter screen (AID 720693); note: nearly all actives have a fitted effect of over 55% in size
[11] = qHTS assay for identifying genotoxic compounds that show differential cytotoxicity against isogenic chicken DT40 cell lines with known DNA damage response pathways - wild type cell line (AID 743012); note: nearly all actives have a fitted effect of over 60% in size; note: potency is the fitted concentration of half-maximal effect
Procedure, shortened: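 Parental DNA repair-proficient DT40 cells, 300 per well, were pre-incubated ~0.5 h at 37 C/5% CO2, pin-dosed with compounds in DMSO, then incubated 40 h. Viability was read as CellTiter-Glo luminescence after 30 min at room temperature.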

[12] = qHTS assay for identifying genotoxic compounds that show differential cytotoxicity against isogenic chicken DT40 cell lines with known DNA damage response pathways - Rev3 mutant cell line (AID 743014); note: nearly all actives have a fitted effect of over 55% in size; note: potency is the fitted concentration of half-maximal effect
[13] = qHTS assay for identifying genotoxic compounds that show differential cytotoxicity against isogenic chicken DT40 cell lines with known DNA damage response pathways - Rad54/Ku70 mutant cell line (AID 743015); note: nearly all actives have a fitted effect of over 60% in size; note: potency is the fitted concentration of half-maximal effect
[14] = qHTS assay to identify small molecule antagonists of the androgen receptor (AR) signaling pathway - cell viability counter screen (AID 743033; note: nearly all actives have a fitted effect of over 45% in size)
[15] = qHTS assay to identify small molecule antagonists of the androgen receptor (AR) signaling pathway using the MDA cell line - cell viability counter screen (AID 743041; note: nearly all actives have a fitted effect of over 45% in size)
Procedure, shortened: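 Cells were plated at 3,000 per well and left 5 h. Compounds in DMSO were then pinned in, followed by R1881. After 16 h at 37C, CellTiter-Fluor fluorescence gave viability.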

| Structure (SMILES) | Potency [1] | Potency [2] | Potency [3] | Potency [4] | Potency [5] | outcome [6] | Potency [7] | outcome [8] | Potency [9] | Potency [10] | Potency [11] | Potency [12] | Potency [13] | Potency [14] | Potency [15] |
| --- | --- | --- | --- | --- | --- | --- | --- | --- | --- | --- | --- | --- | --- | --- | --- |
| O=C(c1cc2ccccc2o1)N1CCN(Cc2ccccc2)CC1 | inactive | inactive | inactive | inactive | inactive | inactive | inactive | inactive | inactive | inactive | 26.6 µM (active) | 29.8 µM (active) | 29.8 µM (active) | inactive | inactive |
| CN[C@@H]1[C@@H](O)[C@@H](O[C@@H]2[C@@H](O)[C@H](O[C@H]3O[C@H](CN)[C@@H](O)[C@H](O)[C@H]3O)[C@@H](N)C[C@H]2NC(=O)C(O)CN)OC[C@]1(C)O (stereo not given in full) | inactive | inactive | inactive | inactive | inactive | inactive | inactive | inactive | 6.01 µM (active) | inactive | inactive | inactive | inactive | inactive | inactive |
| CC(=O)N=c1sc(S(N)(=O)=O)nn1C | inactive | inactive | inactive | inactive | inactive | inactive | inactive | inactive | inactive | inactive | inactive | inactive | inactive | inactive | inactive |
| Cc1cc(C(=O)NNCc2ccccc2)no1 | inactive | inactive | inactive | inactive | inactive | inactive | inactive | inactive | inactive | inactive | inactive | inactive | inactive | inactive | inactive |
| CS(=O)(=O)OCCCNCCCOS(C)(=O)=O | inactive | inactive | inactive | inactive | inactive | inactive | inactive | inactive | inactive | inactive | inactive | inactive | inactive | inactive | inactive |
| CC1CS(=O)(=O)CCN1/N=C/c1ccc([N+](=O)[O-])o1 (stereo not given) | inactive | inactive | inactive | inactive | inactive | inactive | inactive | inactive | inactive | inactive | inactive | inactive | inactive | inactive | inactive |
| CS(=O)(=O)NC(=O)CCC/C=C\C[C@H]1C(=O)C[C@@H](O)[C@@H]1/C=C/[C@H](O)COc1ccccc1 | inactive | inactive | inactive | inactive | inactive | inactive | inactive | inactive | inactive | inactive | inactive | inactive | inactive | inactive | inactive |
